Measurements published in PubChem BioAssay (NCI).
Compounds without any hit were thinned out: in the full panel of roughly 83,000, 20% have a hit.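 Growth was measured after 48 h exposure to one concentration of compound in 96-well plates. Values under 10 count as active.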 Values without a mark were called inactive. Activity calls are given as the source filed them.

Key:
Test in all cases: NCI-60 one-dose screen, 48 h (100 = growth as untreated, 0 = no growth, -100 = all killed)
Details in all cases: 10 µM unless noted
BT-549 breast = tested on: BT-549 breast
MDA-MB-435 melanoma = tested on: MDA-MB-435 melanoma
SW-620 colon = tested on: SW-620 colon
MCF7 breast = tested on: MCF7 breast
HCT-116 colon = tested on: HCT-116 colon
HCC-2998 colon = tested on: HCC-2998 colon
KM12 colon = tested on: KM12 colon

Structure (SMILES)	growth (BT-549 breast)	growth (MDA-MB-435 melanoma)	growth (SW-620 colon)	growth (MCF7 breast)	growth (HCT-116 colon)	growth (HCC-2998 colon)	growth (KM12 colon)
CC(=O)Nc1ccc2c(c1)Cc1cc(F)ccc1-2	93.8%	107%	105%	82.2%	102%	94.3%	95.6%
Cc1ccc(C2CC(c3ccc(Nc4nc(NCCO)nc(NCCO)n4)cc3)=NN2c2ccc(Cl)cc2)cc1 (stereo not given)	79%	61.5%	80.4%	27.6%	41.2%	64.1%	52.4%
COc1ccc(NC(=O)c2sc3nc(C)c(C(C)=O)cc3c2N)cc1	86.5%	93.2%	97%	95.7%	88.6%	103%	105%
N#Cc1c(-c2ccc(Cl)cc2)cc(-c2cc3ccccc3o2)nc1SCC(=O)c1ccc(Cl)cc1	112%	104%	94.2%	112%	94.1%	102%	94.9%
O=c1c2ccccc2oc2ccc(OCCCCCCN3CCCCCC3)cc12	60.5%	44.6%	23.5%	28.9%	25.6%	62.9%	29%
CCCCCCCc1n(Cc2ccc3ccccc3c2)c2ccccc2[n+]1Cc1ccc2ccccc2c1	-86.6% (active)	-92.3% (active)	-80% (active)	-64.7% (active)	-84.6% (active)	-61.2% (active)	-74.9% (active)
COc1ccc(Nc2nc(SCC(C)C)nc(-c3ccc(F)cc3)c2C#N)cc1	75.5%	9.54% (active)	47.9%	29.1%	35.7%	92.8%	44.4%
[2H]c1cc2c(c([2H])c1F)/C(=C/c1[nH]c(C)c(C(=O)NCCN(CC)CC)c1C)C(=O)N2	67.6%	34%	25.7%	38.5%	34.1%	69.7%	1.85% (active)
Nc1c(C(=O)Nc2cccc3ccccc23)sc2nc3c(cc12)CCCCCC3	32%	-39.3% (active)	22.4%	20.6%	7.05% (active)	43.3%	21.9%
COc1cc2nc3c(=O)n(CCN(C)C)cnn3c(=O)c2cc1OC	98.6%	97.3%	97%	95.9%	101%	99.3%	95.1%
CCCCN(CCCC)CC(CN(CC)CC)OC(=O)Nc1ccccc1 (stereo not given)	88.4%	102%	74.1%	79.4%	56.5%	85.1%	93.9%
COc1cc(F)c(-c2nc3c(C)cccc3n2Cc2c(F)cccc2F)c(F)c1	98.5%	94.8%	91.6%	78.5%	74.6%	82.1%	90.1%
O=C(Nc1cc(=O)[nH]c(=O)[nH]1)C(Cl)Cl	107%	110%	100%	97.1%	107%	92.4%	107%
C=C1C(=O)O[C@H]2[C@H]1CC/C(COC(=O)N1CCC[C@H]1C(=O)Nc1ccc(OC)c(C(N)=O)c1O)=C\CC[C@@]1(C)O[C@@H]21	38.5%	44.3%	2.83% (active)	12.1%	14.8%	94.8%	67.2%
COC(=O)/C=C1\SC(=Nc2cccc(Cl)c2)N(CCc2c[nH]c3ccccc23)C1=O	44.8%	42.7%	40.5%	20.1%	38.2%	52.9%	24.3%
Cc1cc(O)cc(O)c1N=NC1=NCCS1	93.9%	105%	111%	86.5%	93.3%	95.7%	102%
COc1cc(/C=C/C(=O)/C=C/c2cc3ccc(Cl)cc3[nH]c2=O)ccc1O	97.5%	36%	29.7%	57.8%	2.1% (active)	86.3%	81.3%
Cc1c(Cl)cccc1NC(=O)c1sc2nc3c(cc2c1N)CCCCCC3	11.2%	-19.5% (active)	21.4%	15.1%	5.07% (active)	52.2%	19.1%
Nc1cccc(C(=O)Nc2ccc3c(O)c(N=Nc4ccc(N=Nc5ccc(S(=O)(=O)O)cc5)cc4)c(S(=O)(=O)O)cc3c2)c1	98.6%	105%	107%	97.2%	95%	114%	108%
CC(C)Cc1cc(CNC(=O)C2[C@H]3CN(C(=O)c4ccccc4)C[C@@H]23)nn1-c1ccccc1 (stereo not given in full)	96.1%	108%	102%	94.4%	92%	101%	101%
COc1cc(/C=C/CO)cc(OC)c1O[C@@H]1O[C@H](CO)[C@@H](O)[C@H](O)[C@H]1O	104%	102%	94%	93.2%	95.8%	102%	105%
O=C(O)c1cc(N=Nc2ccc(-c3ccc(N=Nc4c(S(=O)(=O)O)cc5ccc(Nc6ccccc6)cc5c4O)cc3)cc2)ccc1O	115%	106%	102%	92.3%	105%	89.8%	99.6%
[2H]c1nc(Nc2ncc3cc(C(=O)N(C)C)n(C4CCCC4)c3n2)c([2H])c([2H])c1N1C([2H])([2H])C([2H])([2H])NC([2H])([2H])C1([2H])[2H]	89.4%	68.9%	35.5%	46.9%	40.9%	77.5%	42.5%
CCSc1nc(Cl)c(C#N)c(-c2ccc(F)cc2)n1	103%	91.8%	93.3%	85.1%	91.8%	102%	97.9%
C/C(=C\c1cnc(C)s1)[C@@H]1C[C@@H]2O[C@@H]2CCC[C@H](C)[C@H](O)[C@@H](C)C(=O)C(C)(C)[C@@H](O)CC(=O)O1	39.4%	4.21% (active)	34.8%	17.1%	18.4%	18.6%	24.6%
COc1ccc(C(C)c2cc(OC)c(OC)c(OC)c2)cc1 (stereo not given)	24.6%	-42.6% (active)	27%	13.8%	4.67% (active)	30.2%	9.1% (active)
Cc1nnc(/N=C2\NC(=O)/C(=C/c3ccsc3)S2)s1	94.6%	91.5%	98.8%	79%	83.6%	95.7%	84.7%
Cc1cccc(C)c1NCc1nnc(-c2ccc(O)cc2)o1	97.1%	99.1%	100%	90.6%	102%	100%	97%

Structure (SMILES)	growth (BT-549 breast)	growth (MDA-MB-435 melanoma)	growth (SW-620 colon)	growth (MCF7 breast)	growth (HCT-116 colon)	growth (HCC-2998 colon)	growth (KM12 colon)
C[C@@H]1C(=O)[C@@H]2C[C@@H](O)[C@@H](O)C[C@]2(C)[C@H]2CC[C@@]3(C)C(=C12)CC[C@@H]3[C@@](C)(O)[C@H](O)CCC(C)(C)O	102%	108%	106%	104%	103%	97.3%	114%
COc1cc(NC(=O)Nc2cnc(Nc3ccc(N4CCOCC4)cc3)nc2Oc2ccc(C(F)(F)F)cc2)cc(OC)c1	111%	107%	107%	101%	104%	104%	103%
CC1=C/C(=N\N=C2/C=C(C)CC(C)(C)C2)CC(C)(C)C1	112%	108%	106%	102%	98.1%	94.5%	107%
COc1ccc2nc3nc4ccc[nH]c4cc3c2c1	84.1%	101%	95.7%	5.69% (active)	104%	101%	52.1%
Cc1c(O)c(=O)ccn1-c1nc2ccccc2s1	93.4%	99.7%	94.9%	98.6%	95.8%	114%	98.5%
CCC1S/C(=N\N=C(/C)c2ccc[nH]2)N(c2ccccc2)C1=O (stereo not given)	126%	104%	92.8%	117%	91.6%	104%	112%
O=C(CCCCCCCCC(=O)Nc1cccc(C2=NCCN2)c1)Nc1cccc(C2=NCCN2)c1	92.2%	99.2%	97.1%	49.9%	98.3%	95.7%	95.5%
Cc1cc(C)cc(Nc2nccc(-c3c(-c4ccc(F)cc4)ncn3C3CCNCC3)n2)c1	17.7%	-78.8% (active)	-28% (active)	-8.14% (active)	-98.8% (active)	-60.2% (active)	11.8%
CC(=O)Nc1nc2c(c(N)c1C#N)C(c1cccc(Cl)c1)C1=C(CCCC1=O)N2c1sc2c(c1C#N)CCCC2 (stereo not given)	45.9%	65.5%	80.3%	20.7%	33.3%	45.7%	49.1%
O=C1NC(SCc2ccc(F)cc2)=N/C1=C/c1cccc(OCc2ccc(Cl)cc2)c1	87.2%	88.5%	54.1%	64.1%	-10.9% (active)	92.1%	88.9%
CN1CCN(/C=C2\CC(C(=O)NCc3ccc(Cl)cc3Cl)NC2=O)CC1 (stereo not given)	136%	119%	98%	103%	110%	101%	103%
COc1cc2c(Nc3ccc(NC(=O)Nc4ccc(Cl)c(C(F)(F)F)c4)c(Cl)c3)ncnc2cc1OCCCN1CCN(C)CC1	21.6%	-71.2% (active)	-85.4% (active)	-77.4% (active)	-73.2% (active)	20.2%	-55.1% (active)
Cc1nc2sc(C(=O)Nc3cccc(Cl)c3C)c(N)c2cc1C(C)O (stereo not given)	51.3%	1.51% (active)	38.5%	16.6%	13.9%	30.4%	19.1%
O=C1NC(c2ccc(F)cc2)N=C2C(c3ccccc3)=NOC12 (stereo not given)	106%	106%	106%	101%	103%	101%	98.8%
Nc1c(C(=O)c2ccccc2)sc2nc(-c3cc4ccccc4o3)cc(-c3ccc(Cl)cc3)c12	97.9%	108%	118%	92%	101%	108%	93.4%
NC(=O)CN1C(=O)c2ccccc2C1=O	86.6%	106%	103%	95.3%	102%	103%	103%
COc1ccc2cc(/C=C3\N=C(c4cc(OC)c(OC)c(OC)c4)OC3=O)c(OC)nc2c1	104%	106%	100%	99.8%	97.9%	102%	98.9%
C=C1C(=O)O[C@H]2[C@H]1CC/C(COC(=O)c1cc3ccccc3o1)=C\CC[C@@]1(C)O[C@@H]21	-32.5% (active)	-35.1% (active)	-58.2% (active)	-31.8% (active)	-84.1% (active)	61.6%	26.7%
CCN(CC)c1ccc2c(c1)Oc1nc(N)c(C#N)c(N)c1C2Sc1ccc(OC)cc1 (stereo not given)	-0.405% (active)	-26.8% (active)	-8.27% (active)	0.303% (active)	2.7% (active)	-49.2% (active)	-33% (active)
CCOC(=O)c1c(C)nc2c(c1N)CC(=O)N2CCc1ccccc1	-17.1% (active)	8.84% (active)	-67.5% (active)	11.8%	6.98% (active)	64.4%	16.1%
COC(=O)/C=C1\SC(=Nc2cccc(OC)c2)N(CCc2c[nH]c3ccccc23)C1=O	52.3%	62.5%	78.2%	25.8%	50.1%	97%	48.3%
O=C1Nc2ccc(Br)cc2/C1=N\N=C/c1cn(Cc2ccccc2)c2ccccc12	105%	105%	99%	83.2%	93.7%	106%	96.2%
CCCCn1c(=O)c(/C=C/C(=O)/C=C/c2cc3ccccc3n(CCCC)c2=O)cc2ccccc21	-54.5% (active)	-65.2% (active)	-2.85% (active)	-0.486% (active)	-90.3% (active)	-92.6% (active)	-75.8% (active)
CC1CCN(CCCCCOc2ccc3oc4cc(Cl)ccc4c(=O)c3c2)CC1	81.8%	3.73% (active)	36.8%	45.9%	23.3%	79.3%	49.5%
CC[C@]12C=CCN3CC[C@@]4(c5cc(NC(=O)CCC(=O)O[C@H]6CC[C@H]7[C@@H]8CC[C@H]9CC(=O)CC[C@]9(C)[C@H]8CC[C@]67C)c(OC)cc5N(C)[C@H]4[C@@](O)(C(=O)OC)[C@@H]1OC(C)=O)[C@@H]32	58.6%	76.5%	85.6%	48.2%	47.5%	97.5%	74.2%
C#CC[C@@H]1C[C@]2(C)[C@H]3CC[C@@H]4[C@H]5[C@H](C(=C)C)CC[C@]5(C(=O)O)CC[C@@]4(C)[C@]3(C)CC[C@H]2C(C)(C)[C@H]1O	29%	68.5%	33.1%	34.7%	9.2% (active)	64.7%	24.8%
COc1ccc(-n2cc(COc3ccc4c5ccnc(C)c5n(CC(C)C)c4c3)nn2)cc1	66%	87.3%	78.9%	54.3%	50.5%	85.1%	80.2%
